According to PubChem BioAssay:
Active and inactive are the calls of the source.

Tests used:
[1] = test system: Plasmodium falciparum Sir2 (PF13_0152, Sir2A); experiment: pfSir2 binders on small-molecule microarrays, primary screen, biochemical, small-molecule microarray, 635 nm fluorescence (AID 1098); conditions: small-molecule microarray binding, fluorescence 635 nm; higher = more signal;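 also: score merges spot fluorescence intensity with its signal-to-noise ratio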
[2] = small-molecule microarray binders of probe aDKK1, primary screen, biochemical, biotinylated probe, 635/667 nm fluorescence (AID 1099); conditions: higher = more signal;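 also: score merges 667nm spot fluorescence with signal to noise across triplicate slides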
[3] = small-molecule microarray binders of probe aCHRDL2, primary screen, biochemical, biotinylated probe, 635/667 nm fluorescence (AID 1100); conditions: higher = more signal
[4] = splicing luciferase reporter signal modulators, primary screen, spliceosome inhibition project, cell-based, HEK293, splice +/- reporter (AID 1101); conditions: luminescence, 24 h, higher = more signal, called active from +8 up or from −8 down;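 also: HEK293 cells carrying a splicing-competent luciferase reporter gene; test concentration not given here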
[5] = biological target: Fibroblast growth factor 10 (Homo sapiens) (UniProt O15520); experiment: FGF10 binders on small-molecule microarrays, primary screen, biochemical, small-molecule microarray, 635 nm fluorescence (AID 1102); conditions: FGF10 binding, fluorescence 635 nm, higher = more signal
Chain of Fibroblast growth factor 10 (Homo sapiens) (O15520 whole entry, looked up): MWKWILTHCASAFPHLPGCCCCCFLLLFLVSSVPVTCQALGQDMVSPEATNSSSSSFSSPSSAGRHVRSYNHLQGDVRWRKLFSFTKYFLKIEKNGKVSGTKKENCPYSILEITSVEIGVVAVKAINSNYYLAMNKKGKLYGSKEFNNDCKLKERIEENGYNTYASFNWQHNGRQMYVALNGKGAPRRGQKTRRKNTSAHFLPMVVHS

[6] = test system: glycogen synthase kinase-3 (GSK3A per assay name; protocol says GSK3B); experiment: GSK3 binders on small-molecule microarrays, primary screen, biochemical, small-molecule microarray, 635 nm fluorescence, GSK3A (AID 1103); conditions: small-molecule microarray binding, fluorescence 635 nm; higher = more signal; also: the record names both GSK3A and GSK3B
[7] = biological target: Epidermal growth factor receptor (Homo sapiens) (UniProt P00533); experiment: EGFR binders on small-molecule microarrays, primary screen, biochemical, small-molecule microarray, 635 nm fluorescence (AID 1104); conditions: EGFR binding, higher = more signal;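 also: score merges 667 nm emission intensity with spot signal to noise over triplicate slides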
Chain of Epidermal growth factor receptor (Homo sapiens) (P00533 whole entry, looked up): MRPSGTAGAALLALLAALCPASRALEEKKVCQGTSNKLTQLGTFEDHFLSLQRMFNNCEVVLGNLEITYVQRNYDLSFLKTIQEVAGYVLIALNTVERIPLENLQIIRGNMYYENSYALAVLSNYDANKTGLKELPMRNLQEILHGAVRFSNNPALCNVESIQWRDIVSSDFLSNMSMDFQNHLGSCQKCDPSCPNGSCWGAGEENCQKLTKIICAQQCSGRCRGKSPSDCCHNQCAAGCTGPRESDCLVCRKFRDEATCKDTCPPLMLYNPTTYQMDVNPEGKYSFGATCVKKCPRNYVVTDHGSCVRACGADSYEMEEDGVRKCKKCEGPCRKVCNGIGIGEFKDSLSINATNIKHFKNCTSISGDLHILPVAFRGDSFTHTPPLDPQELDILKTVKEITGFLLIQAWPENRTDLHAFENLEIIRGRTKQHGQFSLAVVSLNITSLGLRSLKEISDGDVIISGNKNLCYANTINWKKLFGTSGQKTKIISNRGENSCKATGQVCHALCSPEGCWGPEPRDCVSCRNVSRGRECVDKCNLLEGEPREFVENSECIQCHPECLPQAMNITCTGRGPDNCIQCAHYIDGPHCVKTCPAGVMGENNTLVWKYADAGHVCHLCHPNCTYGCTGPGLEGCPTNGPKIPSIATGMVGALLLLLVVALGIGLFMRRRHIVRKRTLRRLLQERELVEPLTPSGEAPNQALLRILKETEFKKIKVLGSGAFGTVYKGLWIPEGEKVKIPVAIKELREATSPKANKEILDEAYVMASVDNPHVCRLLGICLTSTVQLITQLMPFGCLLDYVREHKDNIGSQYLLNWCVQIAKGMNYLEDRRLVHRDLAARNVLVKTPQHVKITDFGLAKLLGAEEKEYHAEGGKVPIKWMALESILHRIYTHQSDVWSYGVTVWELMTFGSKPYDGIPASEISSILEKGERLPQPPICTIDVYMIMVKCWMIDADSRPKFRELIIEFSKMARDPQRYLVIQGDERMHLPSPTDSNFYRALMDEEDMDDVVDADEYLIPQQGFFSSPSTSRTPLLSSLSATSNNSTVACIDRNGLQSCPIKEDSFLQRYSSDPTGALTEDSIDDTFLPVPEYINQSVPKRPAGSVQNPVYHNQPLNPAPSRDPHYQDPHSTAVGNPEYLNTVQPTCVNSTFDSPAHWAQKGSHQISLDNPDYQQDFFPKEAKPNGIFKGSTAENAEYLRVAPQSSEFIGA

[8] = biological target: Follistatin-related protein 3 (Homo sapiens) (UniProt O95633); experiment: FSTL3 binders on small-molecule microarrays, primary screen, biochemical, small-molecule microarray, 635 nm fluorescence (AID 1105); conditions: FSTL3 binding, higher = more signal;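 also: score merges emission near 667 nm and signal to noise per printed spot across three slides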
Chain of Follistatin-related protein 3 (Homo sapiens) (O95633 whole entry, looked up): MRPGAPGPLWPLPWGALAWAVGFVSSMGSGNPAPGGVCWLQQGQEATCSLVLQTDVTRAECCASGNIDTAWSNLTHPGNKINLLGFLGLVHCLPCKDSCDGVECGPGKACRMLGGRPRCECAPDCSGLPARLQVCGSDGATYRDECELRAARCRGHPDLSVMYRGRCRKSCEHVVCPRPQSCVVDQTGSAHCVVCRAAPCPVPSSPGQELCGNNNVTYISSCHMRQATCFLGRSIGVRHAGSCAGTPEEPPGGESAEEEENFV

[9] = biological target: Dickkopf-related protein 1 (Homo sapiens) (UniProt O94907); experiment: DKK1 binders on small-molecule microarrays, primary screen, biochemical, small-molecule microarray, 635 nm fluorescence scan (AID 1106); conditions: DKK1 binding, higher = more signal;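 also: score merges emission near 667 nm with signal to noise over three replicate slides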
Chain of Dickkopf-related protein 1 (Homo sapiens) (O94907 whole entry, looked up): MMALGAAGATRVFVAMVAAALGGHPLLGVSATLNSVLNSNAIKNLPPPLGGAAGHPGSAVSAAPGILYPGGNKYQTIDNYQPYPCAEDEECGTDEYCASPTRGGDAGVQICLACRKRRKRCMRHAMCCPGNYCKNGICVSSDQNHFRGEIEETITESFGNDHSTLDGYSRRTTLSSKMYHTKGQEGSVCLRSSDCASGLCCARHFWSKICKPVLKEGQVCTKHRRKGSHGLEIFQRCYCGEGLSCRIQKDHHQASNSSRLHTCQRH

[10] = test system: Inhibin beta A chain (activin A); experiment: INHBA (activin A) binders on microarrays, primary screen, biochemical, small-molecule microarray, 635 nm fluorescence scan (AID 1107); conditions: small-molecule microarray binding, higher = more signal;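 also: mouse activin A protein probed at 4.33 µg/mL on printed slides; score merges bound-protein fluorescence near 667 nm with spot signal-to-noise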
[11] = test system: Human papillomavirus type 1a protein E7 (residues 44-93); experiment: HPV1a E7 fragment binders on microarrays, primary screen, biochemical, small-molecule microarray, residues 44-93, 635 nm fluorescence (AID 1108); conditions: small-molecule microarray binding, fluorescence 635 nm; higher = more signal;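 also: E7 fragment applied at 1 µg/mL in TBST for 1 h at 4 C; score combines spot fluorescence with its signal to noise ratio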
[12] = modulators of HCV replicon luciferase signal, primary screen, HCV replication inhibitor project, Huh7 cells, luciferase reporter (AID 1109); conditions: 48 h, higher = more signal;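 also: huh7 hepatoma cells harbouring a luciferase neomycin HCV replicon reporter; luciferase luminescence as measure of HCV replicon replication; test concentration not given here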
[13] = biological target: Left-right determination factor 2 (Homo sapiens) (UniProt O00292); experiment: LEFTY2 binders on small-molecule microarrays, primary screen, biochemical, small-molecule microarray, 635 nm fluorescence scan (AID 1110); conditions: LEFTY2 binding, higher = more signal
Chain of Left-right determination factor 2 (Homo sapiens) (O00292 whole entry, looked up): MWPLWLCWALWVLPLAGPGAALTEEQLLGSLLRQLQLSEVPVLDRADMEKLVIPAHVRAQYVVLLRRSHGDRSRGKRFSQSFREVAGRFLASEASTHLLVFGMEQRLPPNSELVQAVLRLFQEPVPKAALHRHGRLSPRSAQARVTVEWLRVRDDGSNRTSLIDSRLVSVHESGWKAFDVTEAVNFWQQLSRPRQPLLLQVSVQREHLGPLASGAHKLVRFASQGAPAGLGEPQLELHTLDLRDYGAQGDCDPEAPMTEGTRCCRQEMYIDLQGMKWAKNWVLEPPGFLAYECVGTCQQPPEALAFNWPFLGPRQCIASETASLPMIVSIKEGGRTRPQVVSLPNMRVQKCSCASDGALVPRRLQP

[14] = biological target: Calmodulin-1 (Homo sapiens) (UniProt P0DP23); experiment: CALM1 binders on microarrays, EGTA buffer, profiling panel, biochemical, small-molecule microarray, Cy5-labelled CALM1 (AID 1111); conditions: Cy5-CALM1 binding fluorescence, higher = more signal;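 also: labelled calmodulin applied in Tris saline Tween buffer holding calcium plus EGTA and DTT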
[15] = biological target: Calmodulin-1 (Homo sapiens) (UniProt P0DP23); experiment: calcium-bound CALM1 binders on microarrays, profiling panel, artefact control for SMM control-protein annotation, biochemical, small-molecule microarray, Cy5-labelled CALM1, plus calcium (AID 1112); conditions: Cy5-CALM1 binding fluorescence, higher = more signal;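 also: score merges spot fluorescence with signal to noise from triplicate slides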
[16] = small-molecule microarray binders of probe aWnt5a, primary screen, biochemical, biotinylated probe, 635/667 nm fluorescence (AID 1113); conditions: higher = more signal;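 also: score merges 667 nm fluorescence intensity with signal-to-noise per printed feature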
[17] = small-molecule microarray binders of probe aShh, primary screen, biochemical, biotinylated probe, 635/667 nm fluorescence (AID 1114); conditions: higher = more signal;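 also: probe is biotin-labelled aShh protein from a stem cell growth factor screen; measures binding of labelled protein to compounds printed on the slide; score merges feature fluorescence at 667 nm with signal-to-noise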
[18] = small-molecule microarray binders of probe aNog, primary screen, biochemical, biotinylated probe, 635/667 nm fluorescence (AID 1115); conditions: higher = more signal;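 also: probe is biotinylated aNog protein used at 0.15 µg/mL for 1 h at 4 C; z-score combines 667 nm fluorescence of each spot with its signal to noise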
[19] = biological target: Torsin-1A-interacting protein 1 (Homo sapiens) (UniProt Q5JTV8); experiment: LAP1 binders from COS7 cell lysate, primary screen, small-molecule microarray, 635/667 nm fluorescence (AID 1116); conditions: COS7-hLAP1 lysate binding, 635 nm fluorescence, higher = more signal
Chain of Torsin-1A-interacting protein 1 (Homo sapiens) (Q5JTV8 whole entry, looked up): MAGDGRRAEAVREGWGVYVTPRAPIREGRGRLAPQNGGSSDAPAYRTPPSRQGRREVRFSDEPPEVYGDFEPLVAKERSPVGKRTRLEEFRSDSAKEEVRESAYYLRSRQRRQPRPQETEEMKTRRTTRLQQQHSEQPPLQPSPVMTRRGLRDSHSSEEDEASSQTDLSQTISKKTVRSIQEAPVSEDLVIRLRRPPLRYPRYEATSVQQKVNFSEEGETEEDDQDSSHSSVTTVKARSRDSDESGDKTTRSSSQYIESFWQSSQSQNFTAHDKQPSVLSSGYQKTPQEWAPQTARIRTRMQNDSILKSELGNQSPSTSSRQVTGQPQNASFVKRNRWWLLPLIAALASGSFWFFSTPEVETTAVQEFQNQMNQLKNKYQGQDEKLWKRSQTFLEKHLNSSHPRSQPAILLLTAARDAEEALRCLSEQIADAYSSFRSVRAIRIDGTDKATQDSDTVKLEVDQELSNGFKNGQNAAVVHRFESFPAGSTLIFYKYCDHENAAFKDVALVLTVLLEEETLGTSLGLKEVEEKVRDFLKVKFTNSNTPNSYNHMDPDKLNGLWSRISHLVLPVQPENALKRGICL

[20] = biological target: Alpha-bungarotoxin (Bungarus multicinctus) (UniProt P60615); experiment: alpha-bungarotoxin binders on microarray, profiling panel, artefact control for SMM control protein annotation, biochemical, small-molecule microarray, Alexa647 label, 635/667 nm fluorescence (AID 1117); conditions: alpha-BTX-A647 binding fluorescence, higher = more signal
Chain of Alpha-bungarotoxin (Bungarus multicinctus) (P60615 whole entry, looked up): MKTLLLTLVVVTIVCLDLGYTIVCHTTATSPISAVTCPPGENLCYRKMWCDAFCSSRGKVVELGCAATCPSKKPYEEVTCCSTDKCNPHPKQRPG

SMILES | composite z-score [1] | composite z-score [2] | composite z-score [3] | z-score [4] | composite z-score [5] | composite z-score [6] | composite z-score [7] | composite z-score [8] | composite z-score [9] | composite z-score [10] | composite z-score [11] | z-score [12] | composite z-score [13] | composite z-score [14] | composite z-score [15] | composite z-score [16] | composite z-score [17] | composite z-score [18] | composite z-score [19] | composite z-score [20]
[N-]=[N+]=Nc1ccccc1C[C@@]1(C(=O)N2CCCCC2)N=C(c2ccc(OCCCO)cc2)O[C@@H]1c1ccccc1N=[N+]=[N-] | 0.95 | 1.32 | 1.32 | 0.766 (inactive) | 0.914 | 1.05 | 0.105 | 0.673 | -0.0252 | 1.59 | 0.869 | -2.71 | -0.145 | 1.6 | 1.04 | 0.151 | 0.778 | 0.353 | 0.71 | 2.09
COc1ccc([Si](C)(C)[C@H]2[C@H](CCO)O[C@@]3(C(=O)N(Cc4ccccc4)c4ccc(N5CCCCC5=O)cc43)[C@@H]2C)cc1 | 1.06 | -0.0725 | 0.104 | -2.11 (inactive) | 0.884 | 0.737 | 0.199 | 0.579 | -0.0075 | 0.301 | 0.668 | -5.03 | -0.161 | 0.674 | 0.167 | -0.0685 | -0.156 | -0.135 | 0.652 | 0.883
[N-]=[N+]=Nc1ccccc1C[C@]1(C(=O)N2CCCCC2)COC(c2ccc(OCCCO)cc2)=N1 | -0.315 | 0.149 | 0.89 | -0.806 (inactive) | 1.28 | 1.3 | -0.214 | 0.615 | -0.482 | 1.01 | 1.44 | -2.43 | -0.241 | 1.35 | 0.234 | 0.117 | -0.217 | -0.673 | 1.03 | 0.465
CN(C)C(=O)[C@]1(Cc2ccccc2)N=C(c2ccc(OCCCO)cc2)O[C@@H]1c1ccccc1N=[N+]=[N-] | 0.684 | 0.74 | 1.05 | -0.968 (inactive) | 1.5 | 1.3 | 0.382 | 0.817 | 0.173 | 1.25 | 1.4 | -2.58 | 0.357 | 1.63 | 0.393 | 0.0926 | 0.398 | -0.0332 | 2.01 | 1.37
CC(=O)NCCCC[C@@H]1NC(=O)[C@H]2C[C@@H](C(=O)NCCCCCNC(=O)CS)[C@@H](c3ccc(O)cc3)N2C1=O | 0.273 | 0.143 | 0.762 | -0.372 (inactive) | 0.157 | -0.252 | -0.578 | -0.84 | -0.186 | -0.0107 | 0.46 | -0.0987 | -0.574 | 0.362 | 0.438 | -0.0919 | -0.0035 | -0.196 | 0.177 | 0.117
COCCOC(=O)N1C(=O)[C@@]2(c3cc(C#CCCO)ccc31)[C@H](c1ccc(O)cc1)N1[C@H](c3ccccc3)[C@H](c3ccccc3)OC(=O)[C@H]1[C@@H]2C(=O)N1CCN(c2ncccn2)CC1 | 1.71 | -0.365 | -0.0062 | -0.0232 (inactive) | 1.11 | 1.31 | 0.36 | 0.899 | 0.417 | 1.29 | 1.17 | -0.305 | 0.613 | 1.42 | 0.374 | 0.594 | 0.918 | 2.56 | 1.68 | 1.47
CO[C@H]1O[C@H](CO)[C@@H](OC(=O)Nc2ccccc2-c2ccccc2)[C@H](OC(=O)Nc2ccccc2-c2ccccc2)[C@@H]1OC(=O)Nc1ccccc1-c1ccccc1 | 1.63 | 0.408 | 0.625 | 0.389 (inactive) | 1.43 | 1.12 | -0.168 | 1.03 | 0.208 | 0.0923 | 0.538 | -1.77 | 0.292 | 1.74 | 0.459 | -0.0196 | -0.0769 | 0.799 | 0.146 | 0.818
COC(=O)C(CC#Cc1ccc2c(c1)[C@]1(C(=O)N2)[C@H](c2ccccc2OCCO)N2[C@H](c3ccccc3)[C@H](c3ccccc3)OC(=O)[C@H]2[C@@H]1C(N)=O)C(=O)OC | 1.54 | 1.45 | 0.862 | -3.57 (inactive) | 0.376 | 1 | 0.241 | 0.412 | -0.221 | 0.693 | 0.599 | -2.95 | -0.0862 | 1.33 | 0.116 | 0.349 | 0.679 | 2.29 | 1.21 | 2.45
COCCOC(=O)N1C(=O)[C@@]2(c3cc(C#CCCO)ccc31)[C@H](c1ccc(OCCO)cc1)N1[C@H](c3ccccc3)[C@H](c3ccccc3)OC(=O)[C@H]1[C@@H]2C(N)=O | 0.923 | 0.0909 | -0.0603 | -1.59 (inactive) | 0.874 | 1.3 | 0.587 | 0.829 | 0.441 | 0.257 | 1.44 | -1.13 | 0.606 | 0.852 | 0.278 | 0.0136 | 0.171 | 0.226 | 0.918 | 0.338
CCOC(=O)C[C@H]1[C@H](OC(=O)c2ccc(C(=O)c3ccccc3)cc2)[C@@H](NC(=O)Cc2ccc(OC)cc2)c2cc(OCCCO)ccc2N1C(=O)c1ccc2ccccc2n1 | 0.31 | 0.05 | 0.161 | 0.409 (inactive) | 0.526 | 0.392 | 0.208 | 0.811 | 0.0905 | 0.468 | 0.998 | -0.873 | 0.816 | 0.985 | 0.336 | -0.131 | -0.0709 | -0.526 | 0.566 | 0.738
C[C@H]1C2[C@H](Cc3ccccc3)NC(=O)[C@]23C(=O)NCC(=O)N2CCC[C@H]2C(=O)NC/C=C/CCC/C=C/C3[C@@H]2O[C@]12C (stereo not given in full) | 0.38 | -0.398 | -0.269 | -0.0803 (inactive) | -0.568 | -1.26 | -0.681 | -0.618 | -0.233 | 1.55 | -0.484 | 0.478 | -0.693 | -0.738 | -1.2 | -0.0075 | -0.138 | -0.387 | -0.106 | -0.65
